In the library only some 1.3% were active in any assay of this set; here they are far more common.
S1P2 antag: human S1P2 receptor antagonists, primary screen, cell-based; Sphingosine 1-phosphate receptor 2 (Homo sapiens), O95136; cell-based S1P2 antagonist assay, inhibition at 5 uM; inhibition, % at 5 µM; 97,000 compounds, 0.21% hits; in the data active = inhibition above about 45%;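 also: CRE beta-lactamase reporter cells expressing human S1P2 stimulated with S1P; 0% = agonist at EC80 alone and 100% = agonist plus reference antagonist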
GALR2 agonist: GALR2 receptor agonists, primary screen, cell-based; Galanin receptor type 2 (Homo sapiens), O43603; GALR2-expressing cells, agonist activation read-out; activation, % (no concentration beside the values); 140,000 compounds, 0.48% hits; in the data active = activation above about 5%, passing the limit was not always enough;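 also: 0% = vehicle buffer wells and 100% = reference agonist at full effect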
LYP act: LYP phosphatase activators, primary screen, biochemical, DiFMUP fluorescence, 2 µM | Tyrosine-protein phosphatase non-receptor type 22 (Homo sapiens), Q9Y2R2 | recombinant LYP; 0 = plate median, 100 = signal doubled | activation, % at 2 µM | 96,000 compounds, 0.11% hits | AID 697, 2007;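 active = activation at 2 µM above a set limit, the mean plus 5 SD, cut at about 37% in these data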
Target sequence (Q9Y2R2 whole entry, looked up): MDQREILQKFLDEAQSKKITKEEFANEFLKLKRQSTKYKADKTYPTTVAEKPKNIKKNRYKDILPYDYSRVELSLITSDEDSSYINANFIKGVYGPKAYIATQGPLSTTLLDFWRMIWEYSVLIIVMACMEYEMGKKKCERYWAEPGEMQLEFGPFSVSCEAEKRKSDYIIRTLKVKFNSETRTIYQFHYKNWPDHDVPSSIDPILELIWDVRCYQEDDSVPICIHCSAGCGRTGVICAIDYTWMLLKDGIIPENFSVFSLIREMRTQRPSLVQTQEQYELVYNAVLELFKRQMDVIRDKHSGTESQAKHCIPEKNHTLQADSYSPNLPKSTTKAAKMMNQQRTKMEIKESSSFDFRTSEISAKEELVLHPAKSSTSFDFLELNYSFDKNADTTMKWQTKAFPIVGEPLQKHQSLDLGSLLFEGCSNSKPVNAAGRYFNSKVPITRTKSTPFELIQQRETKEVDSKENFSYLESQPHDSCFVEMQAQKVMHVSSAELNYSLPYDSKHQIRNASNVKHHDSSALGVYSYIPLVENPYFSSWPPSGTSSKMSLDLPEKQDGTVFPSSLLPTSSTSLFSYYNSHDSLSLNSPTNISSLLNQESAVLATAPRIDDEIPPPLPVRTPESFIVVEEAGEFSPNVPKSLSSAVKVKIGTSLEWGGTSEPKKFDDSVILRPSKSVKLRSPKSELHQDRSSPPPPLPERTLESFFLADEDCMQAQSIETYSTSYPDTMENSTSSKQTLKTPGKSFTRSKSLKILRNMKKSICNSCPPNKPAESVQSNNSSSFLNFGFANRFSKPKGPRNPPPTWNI
S1P2 agonist: S1P2 receptor agonists, primary screen, cell-based | activation, % at 4.5 µM | S1P2-expressing cell line, agonist reporter read-out | 97,000 compounds, 0.46% hits | Sphingosine 1-phosphate receptor 2 (Homo sapiens), O95136; in the data active = activation above about 16%;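 also: 0% = vehicle low control and 100% = maximal reference agonist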
LYP inh 2: PTPN22 phosphatase inhibitors, primary screen, biochemical, DiFMUP fluorescence, 2 µM | inhibition, % at 2 µM | recombinant LYP catalytic domain | Tyrosine-protein phosphatase non-receptor type 22 (Homo sapiens), Q9Y2R2 | 96,000 compounds, 0.21% hits;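 active = inhibition at 2 µM at or above a set limit, the screen mean plus 3 SD, cut at about 24% in these data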;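 also: 0% = DMSO with enzyme and 100% = enzyme fully blocked by orthovanadate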
GALR2 blocker: GALR2 antagonists in receptor-expressing cells, primary screen | Galanin receptor type 2 (Homo sapiens), O43603 | inhibition, % at 4 µM | antagonist mode | 140,000 compounds, 0.39% hits; in the data active = inhibition above about 27%;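 also: cells stimulated with galanin 1-16 at roughly its EC80; 0% = agonist challenge control and 100% = basal control without agonist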
An asterisk follows results filed as active; / = no result given.

SMILES	S1P2 antag	GALR2 agonist	LYP act	S1P2 agonist	LYP inh 2	GALR2 blocker
CCn1c(CSc2nc3ccccc3s2)nnc1SCC(=O)c1ccc(O)c(O)c1	13	-3	-44	-8	46*	0
COc1cc(/C=N/Nc2nc(Nc3ccc(C)cc3)nc(-n3nc(C)cc3C)n2)cc(OC)c1OC	47*	6	-6	-1	7	7
COc1ccc2cc(C(c3nnnn3C3CCCCC3)N3CCCCCC3)c3nnnn3c2c1 (stereo not given)	11	13*	-5	-3	1	-2
CCn1c2ccccc2c2cc(Nc3cc(C)nc4ncnn34)ccc21	/	3	/	/	/	34*
CC12C=CC3(O1)C(C(=O)N(c1ccccc1)C3C(=O)NC1CCCC1)C2C(N)=O (stereo not given)	5	-2	-2	-3	2	-6
CCOC(=O)c1cc2ccc(OC(=O)c3ccco3)cc2oc1=O	-243	209*	0	150*	-4	-78
Cc1cc(N)n2ncc(-c3ccc(Cl)cc3)c2n1	-18	-2	1	-2	-1	17
O=[n+]1c2c(n([O-])c3ccccc31)CCCC2	-10	-2	1	3	-4	-6
O=C(C1CC=CCC1)N1CCN(C(=O)C2CC=CCC2)CC1 (stereo not given)	7	-1	-9	-2	5	-2
Nc1nc(NCc2ccco2)nc(N2CCCCC2)c1[N+](=O)[O-]	/	0	/	/	/	5
COCCNC(=O)c1c(N)n(CCC2=CCCCC2)c2nc3ccccc3nc12	-51	19*	-3	26*	4	-14
CCOC(=O)C1=C(C)Nc2sc(C(=O)c3ccc(OC)cc3)c(N)c2C1c1ccc(C(=O)OC)cc1 (stereo not given)	/	5.6*	/	/	/	-2
O=c1cc(CNCCCO)c2ccccc2[nH]1	-8	0	0	23*	-1	-1
COc1ccc(-c2nn(-c3ccccc3)cc2/C=C(/C#N)C(N)=O)cc1[N+](=O)[O-]	/	3	/	/	/	14
O=C(Nc1ccccc1-c1nc2ccccc2s1)c1ccco1	-10	1	10	-1	-11	-13
c1ccc(-c2nn3c(Cn4cnc5ccccc54)nnc3s2)cc1	-6	-1	0	-3	-1	-1
CC1=C(C#N)C(NC(=O)c2ccc(Cl)cc2)(C(F)(F)F)C(=O)N1 (stereo not given)	/	-1	/	/	/	16
O=C(Cc1ccccc1)N/N=C/c1ccc(-c2ccc([N+](=O)[O-])cc2)o1	/	1	/	/	/	5
COc1ccc(-c2noc(-c3cc4ccccc4oc3=O)n2)cc1	7	0	-5	-3	8	-6
CCOc1ccc(-c2nnc3n2N=C(c2ccc(OC)cc2)CS3)cc1	-25	-2	-1	2	-1	-1
C=CCn1c(N)cc(=O)nc1SCC(=O)Nc1ccccc1	-9	-4	4	80*	-6	-6
CNC(=S)N(Cc1ccc2c(c1)OCO2)C1CC(=O)N(c2ccc(F)cc2)C1=O (stereo not given)	-17	-4	0	-4	6	4
N=c1c(C(=O)NCc2ccco2)cc2c(=O)n3ccccc3nc2n1Cc1ccccc1	2	4	2	14	-1	5
Clc1ccc(N2N=C(c3cccs3)CC2c2ccco2)cc1 (stereo not given)	-78	70*	-1	102*	4	-5
COc1cc(-c2nn3c(Cc4ccccc4)nnc3s2)cc(OC)c1OC	-53	1	0	21*	4	-31
SMILES	S1P2 antag	GALR2 agonist	LYP act	S1P2 agonist	LYP inh 2	GALR2 blocker
COc1ccc(N(CC(=O)N/N=C/c2cc3ccc(OC)cc3nc2Cl)S(=O)(=O)c2ccccc2)cc1	/	-1	/	/	/	4
Cn1c(C(=O)N2CCC(C(=O)N3CCOCC3)CC2)cc2sccc21	/	-3	/	/	/	-2
Cc1ccc(C)c(N(CC(=O)N/N=C/c2ccc(-c3ccc([N+](=O)[O-])cc3)o2)S(=O)(=O)c2ccccc2)c1	67*	-4	-8	-15	5	14
Nc1c(C(=O)NCc2ccco2)c2nc3ccccc3nc2n1CCc1ccccc1F	6	7	-25	4	25*	-13
O=C1OCCN1C(=O)[C@H]1[C@H](c2ccc(F)cc2)C(c2ccc(F)cc2)=NN1c1ccc(Br)cc1	/	6.7*	/	/	/	-2
O=C(O)c1nc(N2CCOCC2)nc(N2CCOCC2)n1	-8	0	-6	-2	7	-2
Nc1nnnn1/N=C/C(Br)=C/c1ccccc1	47*	-1	-8	-8	6	30*
Cc1ccc(C(=O)N(c2c(C)n(C)n(-c3ccccc3)c2=O)C(C)C)cc1	8	-2	7	0	-7	-5
Cc1nnc(NC(=O)c2sc3nc(-c4cccs4)cc(C(F)(F)F)c3c2N)s1	-1	0	3	-10	-5	8
O=C1/C(=C/c2cccnc2)SC(=S)N1c1ccccc1	/	-2	/	/	/	4
Cc1cc(N2CCN(c3nc(N4CCOCC4)nc4ccccc34)CC2)c2ccccc2n1	-21	-2	39*	-1	-41	-4
O=c1c(/C=N/Nc2ccccc2)c(Sc2nnnn2-c2ccccc2)nc2ccccn12	-1	0	-23	0	24*	-12
N=c1c(S(=O)(=O)c2ccc(Cl)cc2)cc2c(=O)n3ccccc3nc2n1CCN1CCOCC1	/	8.3*	/	/	/	-1
Cc1cccc(N2CCN(S(=O)(=O)c3ccc4c(c3)CCN4C(=O)CCC(=O)O)CC2C)c1 (stereo not given)	5	0	-4	-4	3	4
Cc1ccc(Cn2cccc(-c3nc4ccccc4s3)c2=O)cc1	-71	65*	-1	77*	4	-18
Cc1cc(NC(=O)c2cc(-c3cccc(Cl)c3)on2)no1	-1	-2	7	-9	-10	5
COC(=O)CCC(=O)NC(=S)Nc1sc(C)c(C)c1C(N)=O	/	1	/	/	/	9
CN(C)c1ccc(/C=N/n2ncc3ccccc32)cc1	/	25*	/	/	/	-1
COc1ccc(NC(=O)C(C)Sc2nnc3c4c(nc(-c5ccc(OC)cc5)n23)CC(C)(C)OC4)cc1 (stereo not given)	/	-1	/	/	/	0
COc1ccc(C2Nc3ccccc3C(=O)N2c2ccc(F)cc2)cc1CSc1ccccn1 (stereo not given)	/	6.4*	/	/	/	0
CCOc1ccc(S(=O)(=O)N(CC(=O)N/N=C/c2ccc(-c3ccc([N+](=O)[O-])cc3)o2)c2ccccc2)cc1	61*	-1	-12	-17	17	3
S=c1[nH]ncn1/N=C/c1ccccc1	-8	-1	11	-1	-12	10
O=C(Nc1ccc(S(=O)(=O)N2CCCC2)cc1)c1ccc(CN2CCc3ccccc3C2)cc1	/	-1	/	/	/	7
OCCN(CCO)c1ncnc2c1oc1ccc(Br)cc12	-52	-1	1	20*	2	-15
